# Where “and” joins values, the source holds several entries; their conditions need not be identical. Identical values can stand only once. The campaign covered roughly 16,000 compounds. About 2,600 (16%) were called active. About 20% were inconclusive and are not listed. Calls follow the shape of the dose curve; as a rule, active = well fitted curve in the direction sought with a large enough effect; inconclusive = small, poorly fitted or top-dose-only effect, or effect the other way; inactive = no such curve, though single readings can be large or run the other way. A selection follows. A structure can be active in one record and inactive in another.
# Molecular target: Cytochrome P450 2D6 (Homo sapiens) (UniProt P10635)
# Assay: Cytochrome panel assay with activity outcomes
# Settings: recombinant CYP, pro-luciferin dealkylation, luminescence, p450-cyp2d6; series mostly up to 57.1 µM; activity, negative = inhibition: at the top concentration
# % is scaled to controls: 0 for no effect and ±100 for the full control effect.
# Cytochrome P450 2D6 (Homo sapiens), sequence (P10635 whole entry, looked up): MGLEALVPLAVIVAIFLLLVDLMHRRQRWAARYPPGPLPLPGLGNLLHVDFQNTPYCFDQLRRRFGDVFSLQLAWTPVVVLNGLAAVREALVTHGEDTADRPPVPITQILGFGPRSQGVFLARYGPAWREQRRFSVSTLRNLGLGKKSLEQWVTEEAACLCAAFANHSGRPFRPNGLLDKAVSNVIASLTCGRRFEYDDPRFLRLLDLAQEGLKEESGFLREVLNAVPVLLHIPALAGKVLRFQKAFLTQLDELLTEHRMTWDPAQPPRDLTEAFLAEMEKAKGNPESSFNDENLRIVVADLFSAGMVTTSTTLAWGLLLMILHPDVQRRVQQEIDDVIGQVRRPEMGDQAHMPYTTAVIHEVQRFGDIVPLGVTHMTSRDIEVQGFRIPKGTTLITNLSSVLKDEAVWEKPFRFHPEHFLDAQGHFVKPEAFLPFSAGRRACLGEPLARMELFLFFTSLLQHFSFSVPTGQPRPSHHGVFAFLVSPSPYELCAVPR
Structure (SMILES),"activity, negative = inhibition",AC50
CSc1nc(N)nc(SCC(=O)Nc2ccc(Cl)cc2)c1C#N,–,2240 nM (active)
COc1cnc(-c2ccccc2)nc1Oc1cccc(C)c1,22.2% (inactive),–
CCC[C@H](Sc1nc(N)nc2nc[nH]c12)C(=O)O,1.31% [at 11.4 µM] (inactive),–
O=C(/C=C/c1ccc2c(c1)OCO2)NCCSCc1cccc(Cl)c1,–,355 nM (active)
COc1ccc2c(c1)N(CC[C@H]1CCCCN1C)c1ccccc1S2,–,50.1 nM (active)
Cn1c(CNC(=O)Nc2ccccc2)nnc1SCc1ccccc1,-8.99% (inactive),–
NS(=O)(=O)Cc1noc2ccccc12,-3.15% (inactive),–
COc1ncc2nc(-c3cn(C)c4ccccc34)c(=O)n(CCC#N)c2n1,-0.812% (inactive),–
CCCc1nn(-c2ccccc2)c2c1C(c1cccs1)C(C#N)=C(N)O2 (stereo unspecified),-4.88% (inactive),–
O=S(=O)(NCc1cn2ccsc2n1)c1ccc(Oc2ccccc2)cc1,-5.31% (inactive),–
COc1ccc2c(c1)N(C[C@@H](C)CN(C)C)c1ccccc1S2,–,63.1 nM (active)
CC(C)CN(Cc1c(O)ccc2c3c(c(=O)oc12)CCC3)CC(C)C,–,224 nM (active)
NCCCCCCCCCCN,4.93% (inactive),–
Cc1cnc(CNc2cc(-c3ccc(C(=O)N(C)C)cc3)ncn2)cn1,8.03% (inactive),–
CCCN1C[C@H](CSC)C[C@H]2c3cccc4[nH]cc(c34)C[C@@H]21,–,100 nM (active)
CCCCCc1nc2c(C#N)c(-c3ccc(Cl)cc3)ccn2n1,-15.8% (inactive),–
Cc1ccc(S(=O)(=O)O[C@H]2C[C@@H](C(C)(C)C)CC[C@@H]2c2ccccc2)cc1,-9.43% [at 11.4 µM] (inactive),–
CCCCN=c1sc(C(=O)OC)cc(=O)n1CCCC,-10.8% (inactive),–
Cc1ccc(-c2nnc(C)c(N3CC(C)OC(C)C3)n2)cc1 (stereo unspecified),1.15% (inactive),–
CCC(C)(C)n1nnnc1C(c1cc2cc3c(cc2[nH]c1=O)OCO3)N1CCCCC1 (stereo unspecified),-25.4% (inactive),–
Cc1ccc(S(=O)(=O)N[C@H](C(=O)N2CCC(C(=O)NCC(=O)O)CC2)C(C)C)cc1,5.93% (inactive),–
CN(C)CCCN1c2ccccc2Sc2ccc3ccccc3c21,–,1260 nM (active)
COCC(=O)Nc1ccc(-c2cn3cccnc3n2)cc1,23.5% (inactive),–
Cc1ccc(-c2nnc(-c3ccc4ccccc4c3)o2)cc1,3.58% [at 11.4 µM] (inactive),–
C=CCN1C(=NC(=O)CC)SC2CS(=O)(=O)CC21 (stereo unspecified),-2.84% (inactive),–
CCN1CCC[C@H]1CNC(=O)c1c(OC)ccc(Br)c1OC,–,inactive and 200 nM (active)

Structure (SMILES),"activity, negative = inhibition",AC50
CNC(=O)[C@H]1O[C@H](n2cnc3c(NCc4cccc(I)c4)ncnc32)[C@@H](O)[C@@H]1O,-3.89% (inactive),–
CCN(CC)[C@@H](C)CN1c2ccccc2Sc2ccccc21,–,158 nM (active)
CCOC(=O)N/N=C1/C[C@@H](O)[C@@H](O)[C@@H]2[C@@H]3C(=O)N(Cc4ccc5c(c4)OCO5)C(=O)[C@H]3CC[C@H]12,-9.22% [at 11.4 µM] (inactive),–
O=C(O)C1C2C=CC(C2)C1C(=O)N1CCN(C/C=C/c2ccccc2)CC1 (stereo unspecified),-10.1% (inactive),–
COc1cc(-c2nnc(SCC3(c4ccccc4)OCCO3)o2)cc(OC)c1OC,-8.87% (inactive),–
Cc1cccc(OCCn2c(-c3ccco3)nc3ccccc32)c1,–,5010 nM (active)
Nc1nc(N)c2[nH]cnc2n1 (tested in a mixture with another compound),-4.07% [at 11.4 µM] (inactive),–
FC(F)(F)c1nnc2c(Sc3ccccc3)nc3ccc(Cl)cc3n12,7.73% (inactive),–
Cc1nc2cnc(Oc3ccccc3)nc2n(CCc2ccccc2)c1=O,8.49% (inactive),–
Cc1ccc(C(=O)N2CCN(c3ccc(C(F)(F)F)cn3)CC2)cc1,-23.2% (inactive),–
CCCCN(c1ccccc1)c1ncnc2c1cnn2C,-12.5% [at 11.4 µM] (inactive),–
CCN1C(=O)C(CC(=O)Nc2ccc(OC)cc2)N(Cc2cccnc2)C1=S (stereo unspecified),-21.7% (inactive),–
O=C1[C@H]2[C@H]3[C@H](O)[C@H](O)C/C(=N/OCc4ccccc4)[C@@H]3CC[C@@H]2C(=O)N1C[C@@H]1CCCO1,10% [at 11.4 µM] (inactive),–
O[C@@H](c1cc(-c2ccc(Cl)cc2)nc2ccccc12)[C@@H]1CCCCN1,–,631 nM (active)
O=C(NC1CCCC1)c1cccnc1N1CCCCCC1,11.3% (inactive),–
Cc1cc(C=O)c(C)n1-c1ccc(N2CCCCC2)c([N+](=O)[O-])c1,27.9% (inactive),–
CC(C)(C)CNCCO,17.6% [at 11.4 µM] (inactive),–
Cc1ccc(NC(=O)c2ccccc2C(=O)O)cc1C,-8.28% [at 11.4 µM] (inactive),–
CN1CCN(c2ncc3nc(-c4cccs4)c(=O)n(-c4ccccc4)c3n2)CC1,–,inactive
O=C(O)[C@@H](Cc1c[nH]c2ccccc12)C(=O)NO,4.35% [at 11.4 µM] (inactive),–
Nc1nc2ncc(CNc3ccc(C(=O)N[C@@H](CCC(=O)O)C(=O)O)cc3)nc2c(=O)[nH]1,4.78% [at 25.6 µM] (inactive),–
NS(=O)(=O)c1ccc(NCc2nc3ccccc3[nH]2)cc1,-10.2% [at 11.4 µM] (inactive),–
Cc1nnc(SCc2nc(N)nc(Nc3ccccc3)n2)s1,-19.5% (inactive),–
Cn1nc(-c2ccc(N3CCOCC3)c(NS(=O)(=O)c3ccc(Cl)cc3)c2)c2ccccc2c1=O,-7.84% (inactive),–
O=C(Cn1c(C(F)(F)F)nc2ccccc21)c1ccc(F)cc1,-10.1% (inactive),–
